# Kir21 inh: Kir2.1 (mouse) channel inhibition; P35561; 0.85% of 310,000 active; AID 1672; HEK293-Kir2.1, FluxOR thallium flux fluorescence; active compounds read low; B-score at 10 µM;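 active = fluorescence ratio B-score at or below minus 3 SD of library scores, with starting-brightness B-score within 2 SD, cut at about -4.2 in these data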;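 also: channel flux triggered by added potassium and thallium sulfate stimulus; B-score of peak minus minimum fluorescence over baseline after thallium stimulus; more negative B-score means stronger Kir2.1 block with less thallium influx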
# M18AAP inhibitor: blocks P. falciparum M18 aspartyl aminopeptidase | recombinant PfM18AAP, H-Glu-NHMec fluorogenic cleavage | inhibition, % at 7.35 µM | 1.2% of 290,000 active | AID 1822;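 active = inhibition above the campaign mean inhibition over all tested compounds plus 3 SD, cut at about 28% in these data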;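 also: 0% = plate median of test compound wells and 100% = 2 mM ZnCl2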
# Rce1 inhib: blocks yeast Ras-converting enzyme | Q03530 | yeast membranes, quenched prenylated peptide cleavage fluorescence | calls only | 0.27% of 290,000 active | AID 2563;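 active = fall in fluorescence gain of 50% or more versus controls, with final raw signal at or below 3038400; inconclusive = same 50% fall but final raw signal above 3038400; inactive = fall in fluorescence gain under 50%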;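 also: plate controls were neutral control wells for no effect and wells lacking membranes for full effect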
# Target sequence (Q03530 whole entry, looked up): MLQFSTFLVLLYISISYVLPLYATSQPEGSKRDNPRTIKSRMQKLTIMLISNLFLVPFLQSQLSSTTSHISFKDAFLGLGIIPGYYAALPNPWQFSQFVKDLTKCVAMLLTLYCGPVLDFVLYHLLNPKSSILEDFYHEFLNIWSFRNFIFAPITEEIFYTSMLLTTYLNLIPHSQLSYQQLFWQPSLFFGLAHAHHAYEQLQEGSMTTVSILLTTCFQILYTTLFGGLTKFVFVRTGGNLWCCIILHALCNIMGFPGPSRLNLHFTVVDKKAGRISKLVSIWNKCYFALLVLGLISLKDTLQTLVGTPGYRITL
# FID counter: displaces DNA intercalator in HCV helicase counter-screen. 0.17% of 290,000 active. AID 1845. DNA fluorescent intercalator displacement, fluorescence. inhibition, % at 7.9 µM; in the data active = inhibition above about 37%;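 also: 0% = vehicle and 100% = reference compound; higher means more ethidium bromide displaced from hairpin DNA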
# An asterisk follows results filed as active; i = inactive; u = inconclusive; x = not tested or not shown; + = active, no number. Hits are enriched below; roughly 2.3% of the tested compounds scored in any of these assays.
SMILES,Kir21 inh,M18AAP inhibitor,Rce1 inhib,FID counter
CN1CCN(/C=N/c2sc3c(c2C#N)CCCCC3)CC1,-2.15,5.0,i,6.2
CCn1c(=O)n(CC)c2cc(N3CCCC3)c(NC(=O)c3ccccc3OC)cc21,1.65,20.4,i,-33.1
O=S(=O)(Nc1nc(SCc2ccc(Cl)cc2)n[nH]1)c1ccc(F)cc1,-10.4*,6.8,i,-9.1
COc1ccc(/C=C/C(=O)O)cc1S(=O)(=O)N1CCc2ccccc2C1,-2.03,-8.7,i,-24.9
Cc1ccc(C(=O)NCc2cccnc2)cc1S(=O)(=O)Nc1ccccc1,-0.52,-0.2,i,-7.4
COc1cccc(Nc2nc(NCC3CCCO3)c3ccccc3n2)c1 (configuration not stated),-13.4*,-5.2,i,16.4
O=S(=O)(c1ccc(N2CCCC2)nc1)N1CCCC1,0.52,-3.9,i,1.7
CC(C)CSc1nnc2c3ccccc3n(C)c2n1,-0.07,-0.6,i,-21.7
COc1ccccc1NC(=O)C(C)N(C)Cc1ccc(Cl)s1 (configuration not stated),-0.94,10.4,i,-33.2
O=C1CC(c2ccccc2)Cc2nc3nc(C(F)(F)F)nn3cc21 (configuration not stated),0.08,-1.6,i,-14.5
C#CCOc1ccccc1CNC1CCN(Cc2ccccc2)CC1,-4.4*,-6.5,i,15.7
CCOC(=O)N1CCN(CC(=O)Nc2nnc(C(F)(F)F)s2)CC1,-0.5,-13.7,i,-10.0
CC(C)CC(=O)Nc1nnc(S(=O)(=O)N2CCc3ccccc32)s1,0.85,11.1,i,-13.6
Clc1ccc2[nH]c3c(NCCCN4CCOCC4)ncnc3c2c1,-0.67,9.3,i,38.0*
COc1ccc(C(=O)OCC(=O)c2ccc(C3CCCCC3)cc2)cc1,-0.57,-10.7,i,-1.3
O=C(CSc1nnc(-c2ccncc2)o1)Nc1nncs1,-0.9,19.2,i,-3.2
Oc1c(Br)cc(Br)cc1/C=N/Nc1ccc(Cl)nn1,-0.5,39.6*,i,-5.2
Cc1nn(-c2ccccc2)c2nc(N)c(C(N)=O)cc12,1.96,-3.4,+,-1.6
CN1C(C(=O)N2CCc3ccccc3C2)=CC(c2ccc(F)cc2)=NS1(=O)=O,1.33,-5.2,i,-24.0
COc1ccc(Br)cc1CN(C)CC(=O)Nc1cc(Cl)ccc1Cl,-5.67*,-4.0,i,-1.9
O=C(CCN1CCN(Cc2ccccc2)CC1)NNC(=O)Cc1ccc(Cl)c(Cl)c1,0.12,-2.6,i,8.5
O=C(Nc1cc(-c2nc3ncccc3o2)ccc1Cl)c1ccc([N+](=O)[O-])o1,3.84,-8.3,i,-14.9
Cc1ccc(NC(=O)c2ccc(NCCCN3CCC(C)CC3)c([N+](=O)[O-])c2)cc1F,1.06,-7.7,i,40.9*
C#CCOCCOCCOCCNc1nc(N2CCN(C(=O)[C@H]([C@@H](C)CC)n3cc([C@@H](N)Cc4ccc(O)cc4)nn3)CC2)nc(N2CCN(C(=O)[C@H](CCCCN)n3cc([C@@H](N)C(C)CC)nn3)CC2)n1 (some centres not stated),-0.3,4.8,i,43.2*
CN(C)CCCNS(=O)(=O)c1ccc(N2CCC(c3ccc(Cl)cc3)=N2)cc1,-3.41,11.3,u,37.1*
SMILES,Kir21 inh,M18AAP inhibitor,Rce1 inhib,FID counter
COC(=O)c1ccccc1NC(=O)N1c2ccccc2Sc2ccccc21,0.26,0.0,i,0.8
S=c1[nH]nc(-c2ccccc2Cl)n1Cc1ccccc1,-2,7.6,i,-9.2
O=C1CCC/C(=N/NC(=O)c2cc(NS(=O)(=O)c3cccs3)cc(NS(=O)(=O)c3cccs3)c2)C1,-0.01,29.6*,i,-24.6
Cc1cc(N)c2cc(NC(=O)/C=C/c3ccccc3Cl)ccc2n1,1.33,-3.0,+,31.0
CCN1CCN(Cc2ccc(NC(=O)Nc3ccc(SC)cc3)cc2)CC1,-4.82*,-2.2,i,17.8
COc1ccc(C(=O)Nn2c(SCC(=O)c3ccccc3)nc3ccccc3c2=O)cc1,-0.07,4.9,i,-4.1
CCC(C(=O)OCC(=O)NC(=O)c1ccccc1)c1ccccc1 (configuration not stated),-0.27,x,i,x
Cc1nnc2c(SC(C)C)nc3ccccc3n12,-1.04,1.6,i,-15.8
CCC1(CC)NC(=O)N(CC(=O)OCC(=O)Nc2ncc(Cl)cc2Cl)C1=O,-0.14,x,i,x
C#CCOCCOCCOCCNc1nc(N2CCN(C(=O)[C@H](CCCCN)n3cc([C@@H](N)C(C)CC)nn3)CC2)nc(N2CCN(C(=O)[C@H](CCCCN)n3cc([C@@H](N)CC(C)C)nn3)CC2)n1 (some centres not stated),0.97,1.0,i,61.8*
Cc1cc(OCC(O)CNC(C)c2ccccc2)ccc1C(C)C (configuration not stated),-10.1*,0.1,i,41.4*
Cc1c(N)c(C(C)(C)C)cc(C(C)(C)C)c1[N+](=O)[O-],-1.35,-1.3,i,-1.4
CCc1cc2ccccc2nc1SCC(=O)N1CCN(C(=O)c2ccco2)CC1,-4.36*,-6.7,i,-31.0
Cc1ccc(SCC(=O)NCC2CCCO2)cc1 (configuration not stated),0.05,-2.4,i,4.2
O=C(CCCc1nc(-c2ccccc2)no1)NC1CCCCC1,0.87,-1.2,i,-24.1
O=C1CCC/C(=N/NC(=O)c2ccc(NS(=O)(=O)c3cccs3)cc2)C1,-0.23,23.3,i,-7.8
CCc1cccc(OCC2Cn3c(nc4c3c(=O)[nH]c(=O)n4C)O2)c1 (configuration not stated),-0.16,1.7,i,-6.9
CN1c2ccccc2-c2nc3ccccc3n2C1c1ccncc1 (configuration not stated),0.03,-1.9,+,-2.1
CC(=O)N1CCc2cc(S(=O)(=O)CCC(=O)NCCc3ccccc3)ccc21,1.34,-1.6,i,-9.8
COc1ccc(N(C)C(=O)C2CCN(S(=O)(=O)c3cccc4nonc34)CC2)cc1,0.9,8.5,i,-31.2
Cc1c(Cc2ccccc2)c(=O)oc2c(C)c(OCC(=O)N3CCC(C(=O)O)CC3)ccc12,-0.14,-0.1,+,-25.6
Cc1occc1C(=O)NNC(=O)Nc1ccc(F)cc1F,-1,30.1*,i,2.1
O=c1c(O[C@@H]2O[C@H](CO)[C@H](O)[C@H](O)[C@H]2O)c(-c2ccc(O)c(O)c2)oc2cc(O)cc(O)c12,x,68.4*,x,6.8
CCC1CCC(C(=O)NC(C(=O)NCCN2CCOCC2)C(C)C)CC1 (configuration not stated),-0.82,-11.7,i,-4.6
N#CC1=C(S)N(c2ccccc2)C(c2ccc(-c3ccc(Cl)c(Cl)c3)o2)NC1=O (configuration not stated),-6.21*,-1.6,i,-13.0
SMILES,Kir21 inh,M18AAP inhibitor,Rce1 inhib,FID counter
O=C(NCc1ccccc1)C(c1ccc(O)cc1)N(C(=O)c1cnccn1)c1ccccc1 (configuration not stated),0.51,-1.3,i,-16.2
Cc1ccc(C)c(OCC(O)CN2CCC(Cc3ccccc3)CC2)c1 (configuration not stated),-6.41*,10.3,i,27.3
OC(CNCc1cccc(Br)c1)c1ccccc1 (configuration not stated),-4.26*,-15.9,i,6.7
c1ccc(-c2csc3ncnc(N4CCc5ccccc5C4)c23)cc1,-8.52*,2.4,i,-16.1
O=C(CCCCCNC(=O)N1CCn2c1nc1ccccc12)NCc1ccc(F)cc1,0.18,-11.0,i,-46.5
Cc1ccc2sc(N(CCCN(C)C)C(=O)c3ccc(Br)s3)nc2c1C,-0.72,8.0,i,46.0*
CC1CCc2cc(F)ccc2N1S(=O)(=O)c1ccc(F)cc1 (configuration not stated),-4.27*,-8.6,i,-14.1
Cc1cccc(OCC(O)Cn2c(=N)n(Cc3ccccc3)c3ccccc32)c1 (configuration not stated),-9.97*,-9.1,i,23.6
